The source of these data is PubChem BioAssay AID624288 (National Center for Advancing Translational Sciences (NCATS), 2012).

Structures are written as SMILES. Screen size: about 340,000 compounds; about 1,400 (0.41%) were called active. Not shown: some 4% with an inconclusive outcome. Calls come from the whole dose curve; cell line not stated here. The sample as a whole holds a higher share of actives than the screen did.
% is set by controls: 0 for no effect and ±100 for the full control effect; potency is the fitted concentration of half-maximal effect.

The experiment can be described thus: qHTS for Antagonists of gsp, the Etiologic Mutation Responsible for Fibrous Dysplasia/McCune-Albright Syndrome: qHTS. Note: nearly all actives have a fitted effect of over 65% in size. The note with it: gsp-mutant cells, cAMP HTRF, 30 min; series mostly up to 76.9 µM; activity change, negative = inhibition: at the top concentration. Put shortly:
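Cells, 2000/well, grown 16–24 h in DMEM 10% FBS with 0.5 mg/ml G418, then compounds plus […] (300 uM addition stock), 30 min at 37C. cAMP read by HTRF (cAMP-d2 and anti-cAMP antibody-K in lysis buffer) after 30 min RT.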
Take `CC(=O)c1c(C)[nH]c(C(=O)COC(=O)c2cccc(S(=O)(=O)N(C)c3ccccc3)c2)c1C`: the Potency is 31.6 µM (active). For the compound `O=c1c2ccccc2c(-c2ccccc2)nn1-c1ccccn1`, the “activity change, negative = inhibition” value is -1.84% (inactive). For the compound `O=C(O)c1ccc(NN=CC2=C(N3CCOCC3)/C(=C/c3ccccc3)CC2)cc1`, the Potency was 10 µM (active). Regarding `N#CC1(Nc2ccc(-c3ccc(Cl)cc3)cc2)CCCC1`, the “activity change, negative = inhibition” value was 2.59% (inactive). Still for that read-out and setting: under `O=C(CCCCCCCC(=O)N1CCCCC1)N1CCCCC1` stands 5.76% (inactive); under `CC(=O)OC(C)C[N+](C)(C)C` (configuration not stated), 1.38% (inactive).

Turning to `Cc1nc2ccc(NC(=O)c3cccc(S(=O)(=O)N4CCOCC4)c3)cc2s1`, the “activity change, negative = inhibition” value was -11.8% (inactive). On the same count and under the same terms, under `COc1cccc(C(=O)Nc2nnc(S(=O)(=O)N3CCOCC3)s2)c1` stands -6.83% (inactive); under `COCC(=O)N(C)[C@H]1C[C@H]2c3cc(Oc4ccccc4C)ccc3CCN2C(=O)[C@H]1[C@H](C)O`, -3.43% (inactive). Turning to `CCc1c(Nc2ccccc2Cl)nc(N)[nH]c1=O`, the “activity change, negative = inhibition” value is 8.47% (inactive). Take `Fc1ccc2[nH]c3c(N4CCSCC4)ncnc3c2c1`: the Potency is 28.2 µM (active). For `CN(O)C(=S)c1ccccc1`, the “activity change, negative = inhibition” value is 9.75% (inactive). The same measure, in the same setting: with `O=C(COC(=O)c1ccc(O)cc1O)NC(=O)c1ccccc1` the figure was -6.71% (inactive). On to `O=C1C(Cl)=C(Oc2ccccc2)C(=O)c2ccccc21`, for which the Potency is 39.8 µM (active).

For the compound `CC12CCCCC1=CC(=O)CC2` (configuration not stated), the “activity change, negative = inhibition” value was -0.525% (inactive). In the case of `COc1ccc(OC)c(Cc2cnc3nc(N)nc(N)c3c2C)c1`, the “activity change, negative = inhibition” value was -2.01% (inactive). As for `O=C(Cc1ccc(S(=O)(=O)N2CCOCC2)s1)Nc1ccc(Br)c(C(F)(F)F)c1`, the “activity change, negative = inhibition” value was -38.2% (inactive). On the same count and under the same terms, with `O=C(NCc1ccc2c(c1)OCO2)c1cc(F)c(F)cc1Cl` the figure was -9.25% (inactive); with `OCC(O)C1OCOC(C(O)CO)C1O` (configuration not stated), -2.27% (inactive); with `O=C(c1cccnc1)N(Cc1ccccc1)C(=O)c1cccnc1`, 5.46% (inactive). Take `CC(=O)N(C1=C(Cl)C(=O)c2ccccc2C1=O)c1ccc(C(=O)O)cc1`: the Potency was 50.1 µM (active). For the compound `COc1cc(C2c3cc4c(cc3C(O)C3COC(=O)C23)OCO4)cc(OC)c1OC` (configuration not stated), the “activity change, negative = inhibition” value was 16.2% (inactive). Regarding `COc1ccccc1C1/C(=C(/O)c2ccc(OC(C)C)cc2)C(=O)C(=O)N1c1cc(C)on1` (configuration not stated), the Potency was 28.2 µM (active). In the case of `O=C(NCCc1csc(-c2ccccc2)n1)c1ccccc1F`, the “activity change, negative = inhibition” value was -20.8% (inactive). In the case of `O=C(COC(=O)c1ccccc1)Nc1cccc(S(=O)(=O)N2CCOCC2)c1`, the “activity change, negative = inhibition” value is -5.44% (inactive). The same measure, in the same setting: under `C=CC(=O)Nc1ccc(Nc2ccnc(Nc3ccc(N4CCN(C)CC4)cc3)n2)cc1` stands -4.93% (inactive). The same measure, in the same setting: under `O=C(O)C(CCc1ccccn1)c1ccccc1` (configuration not stated) stands 1.38% (inactive).
